The text below walks through data of PubChem BioAssay (NCI).

Assay in all cases: NCI-60 one-dose screen, 48 h (100 = growth as untreated, 0 = no growth, -100 = all killed)
Holding throughout (settings): 10 µM unless noted

Experiment [1] has as its system T-47D breast.
For experiment [2], the system named is BT-549 breast.
Experiment [3] has as its system MDA-MB-435 melanoma.
The test system of experiment [4] is SW-620 colon.
For experiment [5], the system named is MCF7 breast.
Experiment [6] concerns HCT-116 colon.
Experiment [7] has as its system HCC-2998 colon.
Experiment [8] relates to KM12 colon.

Compounds without any hit were thinned out: in the full panel of roughly 83,000, 20% have a hit.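 How to read the values: 0–100, growth inhibition (40 = 60% inhibited); 0, no net growth; -100 to 0, cell death (-40 = 40% of starting cells died; -100 = all dead).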 Unmarked numbers belong to inactive results. The source made the active and inactive calls. How the source made its calls: active means growth percent below 10; inactive means the rest.

`COc1cnc2c(c1)C(=O)c1c-2n(CCCN2CCC(O)CC2)c(=O)c2cc(F)ccc12`: the growth is -4.28% (active) in experiment [1]; 0.525% (active) in experiment [2]; 8.13% (active) in experiment [3]; 6.58% (active) in experiment [4]; 0.145% (active) in experiment [5]; -71.7% (active) in experiment [6]. Further, the growth was 13.5% in experiment [7] and -6.17% (active) in experiment [8].

As to `COc1cc(OC)c2c(c1Cl)O[C@]1(C2=O)C(OCc2ccccc2)=CC(=O)C[C@H]1C`, the growth is 8.09% (active) in experiment [1]; 24.2% in experiment [2]; -44.5% (active) in experiment [3]; 19.8% in experiment [4]; 12.7% in experiment [5]; 7.75% (active) in experiment [6]. In addition, the results for the growth in experiment [7] and in experiment [8] were -5.11% (active) and 7.93% (active), respectively.

With `CCCCCCCCCCN1CCC(N2CCCCC2)CC1`, the growth in experiment [1] was -55.9% (active); in experiment [2], 37.5%; in experiment [3] it was -25% (active); in experiment [4] it was -56.9% (active); in experiment [5], -60.8% (active); in experiment [6], -65.2% (active). Also, the growth in experiment [7] is 14.8%; in experiment [8], -6.35% (active).

On to `CC1CN(CC(O)c2ccc(Br)cc2)CCO1` (configuration not stated), for which the growth in experiment [1] is 107%; in experiment [2], 106%; in experiment [3], 121%; in experiment [4], 109%; in experiment [5], 105%; in experiment [6] it was 108%. Moreover, the growth in experiment [7] is 103%; in experiment [8], 107%.

As for `CC(C)=CCCC(C)c1ccc(C)c2c1OCN(CC1CCNCC1)C2` (configuration not stated), the growth in experiment [1] was -94.4% (active); in experiment [2], 55.8%; in experiment [3], 14.7%; in experiment [4] it was 28%; in experiment [5] it was 36.6%; in experiment [6], -37.2% (active). The growth in experiment [7] is -82.1% (active); in experiment [8], 38.4%.

As to `COc1cc(Cl)cc(-c2nn(-c3cccc(NC(=O)c4cc(C(F)(F)F)cc(C(F)(F)F)c4)c3)cc2-c2ccncc2)c1`, the growth in experiment [1] was 53.4%; in experiment [2], 96.8%; in experiment [3], 80%; in experiment [4], 86.2%; in experiment [5] it was 57.8%; in experiment [6], 35.2%. The growth was 78.3% in experiment [7] and 55.5% in experiment [8].

Turning to `COc1cc(/C=C/C(=O)CC(=O)/C=C/c2ccc(OC(=O)C3C4CC5CC(C4)CC3C5)c(OC)c2)ccc1OC(=O)C1C2CC3CC(C2)CC1C3` (configuration not stated), the growth in experiment [1] was 99.4%; in experiment [2], 108%; in experiment [3], 112%; in experiment [4] it was 113%; in experiment [5], 110%; in experiment [6], 93%. The growth in experiment [7] is 98.8%; in experiment [8] it was 107%.

As for `N#Cc1c(-c2ccccc2)cc(-c2ccccc2)n(CCCC(=O)O)c1=O`, the growth in experiment [1] is 89.1%; in experiment [2] it was 83.6%; in experiment [3], 104%; in experiment [4] it was 105%; in experiment [5], 60%; in experiment [6] it was 93%. For the same molecule, the growth in experiment [7] and in experiment [8] was 103% each time.

Regarding `O=C1/C=C/[C@@H](O)[C@@H]2C[C@@H](O)C[C@H]2/C=C/CCC[C@H](CO)O1`, the growth in experiment [1] is 32.5%; in experiment [2], 20.1%; in experiment [3], 18.5%; in experiment [4] it was 10.5%; in experiment [5], -2.04% (active); in experiment [6], 2.08% (active). Further, the growth in experiment [7] is -22.5% (active); in experiment [8] it was 2.96% (active).

On to `C=C1CCC2C(C)(COC(=O)CC)C(OC(=O)CC)CCC2(C)C1C/C=C1/C(=O)OCC1OC(=O)CC` (configuration not stated), for which the growth was -51.9% (active) in experiment [1]; 83.6% in experiment [2]; 2.16% (active) in experiment [3]; -62.2% (active) in experiment [4]; -35.1% (active) in experiment [5]; -100% (active) in experiment [6]. In addition, the results for the growth in experiment [7] and in experiment [8] were -65.8% (active) and 3.97% (active), respectively.

Consider `Cc1ccc2nc3c(n2c1)C(=O)C(=O)c1ccccc1-3`, for which the growth in experiment [1] was -44.1% (active); in experiment [2] it was -96.4% (active); in experiment [3] it was -69.6% (active); in experiment [4], -80.5% (active); in experiment [5], -64.1% (active); in experiment [6] it was -50.4% (active). For the same molecule, the growth in experiment [7] was -54% (active); in experiment [8], -26.6% (active).

In the case of `COc1cc(/C=C2\SC(N3CCCCC3)=NC2=O)ccc1OCCCCCCOc1ccc(/C=C2\SC(N3CCCCC3)=NC2=O)cc1OC`, the growth is 21.9% in experiment [1]; -36.6% (active) in experiment [2]; -48% (active) in experiment [3]; -24.7% (active) in experiment [4]; 16.6% in experiment [5]; -64.3% (active) in experiment [6]. The figures for the growth in experiment [7] and in experiment [8] were -76.5% (active) and -72.1% (active), respectively.

For the molecule `N#Cc1c(NC(=O)c2ccco2)[n+]([O-])c2cc(Cl)c(Cl)cc2[n+]1[O-]`, the growth is 112% in experiment [1]; 94.4% in experiment [2]; 126% in experiment [3]; 119% in experiment [4]; 87.8% in experiment [5]; 105% in experiment [6]. The growth in experiment [7] was 109%; in experiment [8], 131%.

As for `CN1C(=O)C(C2=NN(C=O)C(c3ccc(F)cc3)C2)C(=O)N(C)C1=O` (configuration not stated), the growth in experiment [1] is 92.9%; in experiment [2] it was 102%; in experiment [3], 102%; in experiment [4] it was 98.8%; in experiment [5] it was 93.4%; in experiment [6] it was 98.7%. The figures for the growth in experiment [7] and in experiment [8] were 97.5% and 99.9%, respectively.

For the molecule `CC(=O)N1N=C(c2ccc(Cl)cc2)CC1c1c(C)nn(-c2ccccc2)c1N(C)Cc1ccccc1` (configuration not stated), the growth in experiment [1] is 59.6%; in experiment [2], 88.5%; in experiment [3] it was 87%; in experiment [4], 80.6%; in experiment [5], 72.2%; in experiment [6], 53.1%. Besides, the values for the growth in experiment [7] and in experiment [8] were 88.2% and 74.8%, respectively.

In the case of `COc1ccccc1NC(=O)c1sc2nc3c(cc2c1N)C(=O)CCC3`, the growth in experiment [1] was 87.3%; in experiment [2], 63.1%; in experiment [3], -31.9% (active); in experiment [4] it was 60.2%; in experiment [5], 59%; in experiment [6] it was 75.5%. Further, the growth was 75.5% in experiment [7] and 53.4% in experiment [8].

For the molecule `Cc1csc(C#Cc2cncc(O)c2)n1`, the growth in experiment [1] is 98.3%; in experiment [2], 113%; in experiment [3], 96.8%; in experiment [4] it was 113%; in experiment [5], 97.8%; in experiment [6], 103%. For the same molecule, the growth is 107% in experiment [7] and 125% in experiment [8].

Consider `Cc1[nH]c(=O)[nH]c(=O)c1CCSSCCc1c(C)[nH]c(=O)[nH]c1=O`, for which the growth was 96.6% in experiment [1]; 105% in experiment [2]; 103% in experiment [3]; 108% in experiment [4]; 87.2% in experiment [5]; 101% in experiment [6]. For the same molecule, the growth in experiment [7] was 102%; in experiment [8], 101%.

Turning to `O=C(/C=C/c1cccc(O)c1)c1cccc(-n2cc(-c3ccccc3)[nH]c2=O)c1`, the growth in experiment [1] was 21.1%; in experiment [2] it was 7.56% (active); in experiment [3] it was 33.8%; in experiment [4] it was -32.1% (active); in experiment [5] it was 6.52% (active); in experiment [6] it was -67.7% (active). Further, the values for the growth in experiment [7] and in experiment [8] were -44.2% (active) and -73.3% (active), respectively.

On to `COc1cc(C(=O)c2cc3c(cc2C)OCO3)cc(OC)c1OC`, for which the growth in experiment [1] is 58.2%; in experiment [2], 68.3%; in experiment [3], -49% (active); in experiment [4] it was 25.6%; in experiment [5] it was 13.6%; in experiment [6] it was 15.9%. For the same molecule, the values for the growth in experiment [7] and in experiment [8] were 10.1% and 16.5%, respectively.

Take `CCOC(=O)c1cc2oc(/C=C/c3cc(=O)c4cc(Cl)ccc4o3)cc2[nH]1`: the growth was 68.4% in experiment [1]; 53.5% in experiment [2]; 88.2% in experiment [3]; 82.5% in experiment [4]; 40.2% in experiment [5]; 81.2% in experiment [6]. Moreover, the growth in experiment [7] was 98.1%; in experiment [8], 62.8%.

On to `Cc1[nH]ccc2cc3nc4ccccc4c3cc12`, for which the growth in experiment [1] was 27.7%; in experiment [2], 60.3%; in experiment [3], 33.9%; in experiment [4] it was 22.1%; in experiment [5], 7.1% (active); in experiment [6] it was 22%. The growth in experiment [7] is 33.7%; in experiment [8], 29%.

As to `CC(=O)N1N=C(c2ccc(Nc3ccnc4cc(Cl)ccc34)cc2)CC1c1ccc(Cl)cc1` (configuration not stated), the growth is 25.5% in experiment [1]; 54.7% in experiment [2]; 6.15% (active) in experiment [3]; 63.1% in experiment [4]; 25.6% in experiment [5]; 55.6% in experiment [6]. Also, the figures for the growth in experiment [7] and in experiment [8] were 44.4% and 36.5%, respectively.

For the molecule `c1ccc(Nc2ccc(Nc3nc(-c4ccccc4)nc4ccccc34)cc2)cc1`, the growth in experiment [1] is 47.9%; in experiment [2] it was 93.8%; in experiment [3], 87.5%; in experiment [4] it was 75.7%; in experiment [5], 80.6%; in experiment [6] it was 74.9%. Also, the growth in experiment [7] is 89%; in experiment [8], 36.4%.

`COc1cccc(N2CCN(CC(=O)N3CCN(c4nnc(-c5ccc(Cl)cc5)c(-c5ccc(Cl)cc5)n4)CC3)CC2)c1`: the growth in experiment [1] is 27.2%; in experiment [2], 88.4%; in experiment [3], 70.9%; in experiment [4], 72.3%; in experiment [5], 41.2%; in experiment [6], 40.1%. The growth was 80.6% in experiment [7] and 56.5% in experiment [8].

With `Nc1ccn(C2O[C@H](CO)[C@@H](O)[C@@H]2O)c(=O)n1` (some centres not stated), the growth in experiment [1] was 80.5%; in experiment [2], 81.2%; in experiment [3], 45.3%; in experiment [4], 45.9%; in experiment [5], 24%; in experiment [6], 32.4%. The values for the growth in experiment [7] and in experiment [8] were 53.5% and 58.1%, respectively.

As for `O=C(CC1Sc2ccccc2NC1=O)NNc1cccc(Cl)c1Cl` (configuration not stated), the growth is 73% in experiment [1]; 89.1% in experiment [2]; 95.4% in experiment [3]; 87.3% in experiment [4]; 92.4% in experiment [5]; 87% in experiment [6]. The growth is 88.5% in experiment [7] and 82.7% in experiment [8].

Turning to `COc1cc(/C=N/NC(=O)c2ccc(C(F)(F)F)nc2Nc2ccc(Cl)cc2C)ccc1O`, the growth is 33.7% in experiment [1]; 16% in experiment [2]; 39.2% in experiment [3]; 26.2% in experiment [4]; 27.8% in experiment [5]; 11.3% in experiment [6]. The growth is 42.8% in experiment [7] and 24.5% in experiment [8].

Consider `O=c1ncc(-c2ccc(C(F)(F)F)cc2)c(NC2CCCCCC2)[nH]1`, for which the growth in experiment [1] was 32.5%; in experiment [2], 72.7%; in experiment [3], 45.3%; in experiment [4], 46.5%; in experiment [5], 40.4%; in experiment [6], 39.1%. Besides, the growth in experiment [7] was 98.1%; in experiment [8], 33.4%.
